According to PubChem BioAssay (EPA / NIEHS):
Activity calls are given as the source filed them. The calls were made as follows: active = hit-call score of the fitted dose curve at least 0.9, where 1 is the maximum; inactive = score below 0.9.

assay: CEETOX_H295R_ANDR: CeeTox H295R High-throughput Steroidogenesis Assay for Androstenedione (ANDR) (AID 2283436); conditions: actives raise or lower the signal
Experimental: CEETOX_H295R is a cell-based, multiplexed-readout assay that uses H295R, a human adrenal gland cell line, with measurements taken at 48 hours after chemical dosing in a 96-well plate.CEETOX_H295R_ANDR is one of 23 assay component(s) measured or calculated from the CEETOX_H295R assay. It is designed to make measurements of hormone induction, a form of inducible reporter, as detected with absorbance signals by HPLC-MS-MS technology.Data from the assay component CEETOX_H295R_ANDR was analyzed into 1 assay endpoint. This assay endpoint, CEETOX_H295R_ANDR, was analyzed with bidirectional fitting relative to DMSO as the negative control and baseline of activity. […] To generalize the intended target to other relatable targets, this assay endpoint is annotated to the steroid hormone intended target family, where the subfamily is androgens.
Cell culture and media preparation procedures were conducted in accordance with OECD Test No. 456 guidelines, with minor modifications. H295R cells (ATCC CRL-2128) were expanded for 5 passages and frozen in batches in liquid nitrogen. Prior to the steroidogenesis assay, H295R cells were thawed and passed at least 4 times. The maximum passage was 10. Cells were maintained in a 1:1 mixture of DMEM/F12 supplemented with 5ml/L ITS+ Premix (BD Bioscience) and 12.5 ml/L Nu-Serum (BD Bioscience). After seeding cells into 96-well plates at 50-60% confluency, cells were allowed to adhere overnight. […] Test chemicals were incubated for 48 hours, then the medium was removed and split into 2 vials containing approximately 75uL each, and stored at -80 C prior to hormone analysis. For steroid quantification, media samples were shipped to OpAns, LLC (Durham, NC) on dry ice, and samples were thawed to room temperature prior to liquid-liquid extraction. Steroid hormones were extracted from media samples using methyl tertbutyl ether (MTBE). An extra derivatization with dansyl chloride was included for estrogen (estrone and estradiol) detection only. Steroid hormones were separated by HPLC, eluted using a reverse phase C18 gradient with electrospray positive ionization, followed by quantification by tandem mass spectrometry (MS/MS). Data were acquired on a MassHunter Workstation Acquisition version B03.01 (Agilent Technologies, Inc.) and processed using MassHunter Quantitative Analysis for QQQ. Accuracy was determined for each hormone analyte from 3 standards to determine upper and lower limits of quantification (ULOQ and LLOQ, respectively) using a 7-point standard curve. Precision and accuracy of the extraction and quantification methods were calculated as the percent relative standard deviation (%RSD) of the spiked standards and percent spiked standard recovered, respectively. […] Test medium was removed following chemical exposure, and cell viability was evaluated in the same wells by MTT. MTT procedures were as follows: after removal of test medium, 500 uL of 0.5 mg/ml of 3-[4,5-dimethylthiazol-2-y]2,5-diphenyltetrazoliumbromide solution was added to the cells. Following a 4-hour incubation at 37 C and 5% CO2 to allow formazan-crystal formation, the MTT solution was removed and blue formazan salt crystals were solubilized using 500uL anhydrous isopropanol with shaking for 20 minutes. Absorbance was read at 570 and 650nm using a Packard Fusion microplate reader. Background correction of absorbance units was used to determine percent change relative to controls. […] When a test chemical reduced cell viability to 20% - 70%, the test chemical was diluted 10-fold and re-evaluated, but if cell viability was <20%, then the test chemical was diluted 100-fold and re-evaluated. Test chemical dilutions were made until cell viability was >/=70%. MTT assays were also conducted for duplicates of all concentrations of chemicals tested in concentration-response studies.

SMILES	outcome	AC50
Cc1cc(O)c(C(C)(C)C)cc1C(C)(C)C	inactive	
CC1CCCCC1	inactive	
Cc1cccc(C)n1	inactive	
CCCCCCCCCc1ccc(OCCO)cc1	inactive	
CCn1c2ccccc2c2ccccc21		50 µM (active)
O=C1C=CC(=O)N1c1ccccc1	inactive	
C[C@]12CC[C@H]3C(=CCc4cc(O)ccc43)[C@@H]1CCC2=O		8.03 µM (active)
CCN(CC)c1ccc(N=Nc2ccccc2)cc1	inactive	
O=C1c2ccccc2C(=O)c2c(Cl)cccc21	inactive	
CCOCOCC	inactive	
O=C(c1ccccc1)c1ccc(Cl)cc1	inactive	
Oc1ccc2c(c1)CCC2	inactive	
CCCCCCCCCCCCC[N+](C)(C)Cc1ccccc1		0.307 µM (active)
CSc1ccc(O)cc1C		78 µM (active)
CCN(CC)c1ccc(C=O)cc1	inactive	
